Consider 40 compounds from PubChem BioAssay (NCATS).

Records with an inconclusive call do not appear. Values without a mark were called inactive. Active and inactive are the calls of the source. The call rests on the fitted dose curve; in most records, active means well fitted cell-killing curve with a large enough effect; inconclusive means small, poorly fitted or top-dose-only effect, or effect the other way; inactive means flat fitted curve, though single readings scatter.
On the % scale 0 is the no-effect control and ±100 the full control effect; potency means the concentration at half of the fitted maximal effect.

In the experiment the test system is JEG-3. In words: Primary qHTS to identify gynecologic anti-cancer compounds using libraries of approved drugs and bioactive compounds (AID 1345084). Further: nearly all actives have a fitted effect of over 55% in size. The conditions noted are these: Gynecologic cancer cell panel viability, ATPlite luminescence, 48 h; series mostly up to 57.5 µM; activity change, negative = cytotoxicity: at the top concentration. The source says: National Center for Advancing Translational Sciences [NCATS] Assay Overview: Chemotherapeutic drug responses vary from cancer to cancer and from patient to patient. These variations could be caused by a number of factors including patient genomic background, tumor mutations, tumor heterogeneity, and aspects of drug treatment. Chemotherapeutic drug resistance is also a common issue and can lead to ineffective treatment and patient death. Here we have profiled the cell killing effects of thousands of compounds to characterize the responses in three gynecological cancers, identify cancer-selective compounds, and understand the diversity of responses to these compounds from pan-cancer suppressors to single cell line selective compounds. In this assay, we screened a 7,914 compound drug library that included approved drug and bioactive compounds in six ovarian, three cervical, and […] placental cancer cell lines using the ATPlite assay for cell viability. […] The cervical cancer cell lines included HeLa, Ca Ski, and C-33 A. The placental cancer cell lines included JEG-3. HEK 293T cells were used as the control cell line to determine the selectivity index. ATPlite is a luminescence based assay reliant on the conversion of a luciferase substrate to light in the presence of ATP. As a cytotoxic compound will suppress growth and decrease the number of cells, the concentration of ATP will decrease, and less light signal will be detected in the well.
Assay Protocol Summary: 1,000 cells in 4 uL of media were dispensed into white, solid bottom 1536-well plates using a Multidrop Combi (Thermo Scientific). The Assay plates were incubated for 16 hours at 37 C with 5% CO2 in assay plates, followed by the addition of 23 nL of DMSO or drug dissolved in DMSO. Each compound was assayed in five concentrations (0.092, 0.46, 2.3, 11.5, and 57.5 uM), using the automated Wako 1536 Pin Tool workstation and incubated at 37 C with 5% CO2 48 hours. 4 uL of ATPlite, the ATP monitoring reagent, was then added to the each well of the assay plates using the Multidrop Combi reagent dispenser followed by incubation for 15 minutes at room temperature. The resulting luminescence was measured using the ViewLux plate reader.
For orientation: qHTS replaces the single test concentration by a dilution series.
Turning to `C#CCOC(C(=O)OCCN(C)C)(c1ccccc1)c1ccccc1`, the “activity change, negative = cytotoxicity” value is -4.19%.
Still for that read-out and setting: then `CCC(COC(=O)c1cc(OC)c(OC)c(OC)c1)(c1ccccc1)N(C)C` (stereo not given), with -29.2%; and `CC[N+](CC)(CC)CC`, with 5.66%.
The same measure, in the same setting: for `c1ccc2c(c1)OCC(C1=NCCN1)O2` (stereo not given) the value was -18.4%; for `O=c1[nH]c2ccccc2n1CCCN1CCC(n2c(=O)[nH]c3cc(Cl)ccc32)CC1`, -2.64%.
Still for that read-out and setting: then `CC1OC(C)OC(C)O1` (stereo not given), with -2.25%.
For the compound `COC[C@@H](NC(C)=O)C(=O)NCc1ccccc1`, the “activity change, negative = cytotoxicity” value is -2.59%.
Still for that read-out and setting: for `NCC(CC(=O)O)c1ccc(Cl)cc1` (stereo not given) the value was -6.96% [at 0.462 µM].
The same measure, in the same setting: then `NCCc1cc(O)c(O)cc1O`, with -10.2%.
Still for that read-out and setting: then `COc1ccc(C(CN(C)C)C2(O)CCCCC2)cc1` (stereo not given), with -16.9%; and `Nc1ccncc1`, with 8.26%.
With `CCN(CC)CCN1C(=O)CN=C(c2ccccc2F)c2cc(Cl)ccc21`, the “activity change, negative = cytotoxicity” value was -2.64%.
The same measure, in the same setting: for `C[C@]12CCC(=O)C(O)=C1CC[C@@H]1[C@@H]2CC[C@]2(C)C(=O)CC[C@@H]12` the value was 16.4%; for `CC1NCCOC1c1ccccc1` (stereo not given), 8.38%; for `O=C(NC(O)C(Cl)(Cl)Cl)NC(O)C(Cl)(Cl)Cl` (stereo not given), 0.941%.
On the same count and under the same terms, then `N[C@@H](Cc1ccc(N(CCCl)CCCl)cc1)C(=O)O`, with 0.373%; and `O=C1CC[C@@]2(O)[C@H]3Cc4ccc(O)c5c4[C@@]2(CCN3CC2CC2)[C@H]1O5`, with -16.9%.
Still for that read-out and setting: then `O=P1(NCCCl)OCCCN1CCCl` (stereo not given), with 10.2%; and `CC(C)(N)Cc1ccc(Cl)cc1`, with -8.02%; and `CO[C@]12CC[C@@]3(C[C@@H]1[C@](C)(O)C(C)(C)C)[C@@H]1Cc4ccc(O)c5c4[C@@]3(CCN1CC1CC1)[C@H]2O5`, with -6.52% [at 116 µM].
For the compound `Cc1ncc(CNC(=O)N(CCCl)N=O)c(N)n1`, the “activity change, negative = cytotoxicity” value is -8.17%.
Same read-out and setting: for `Oc1cc(Cl)ccc1Oc1ccc(Cl)cc1Cl` the value was 3.31%; for `CCCN1CCC[C@@H]2Cc3nc(N)ncc3C[C@H]21`, -10.3%; for `CC[N+]1(C)CCCC(OC(=O)C(O)(c2ccccc2)c2ccccc2)C1` (stereo not given), -1.34%.
On the same count and under the same terms, then `CCCC(C)(COC(N)=O)COC(=O)NC(C)C` (stereo not given), with 2.19%.
The same measure, in the same setting: for `CCN(CC)C(=O)N[C@@H]1C=C2c3cccc4[nH]cc(c34)C[C@@H]2N(C)C1` the value was 5.1%.
As for `c1ccc2c(c1)Nc1ccccc1S2`, the Potency entry is “inactive”.
For `CCN(CC)CCOC(=O)C(O)(c1ccccc1)c1ccccc1`, the “activity change, negative = cytotoxicity” value was 16.5%.
Still for that read-out and setting: for `Oc1ccccc1-c1ccccc1` the value was 9.63%; for `Clc1ccc(COC(Cn2ccnc2)c2ccc(Cl)cc2Cl)cc1` (stereo not given), -17.6%; for `CCC(=O)C(CC(C)N(C)C)(c1ccccc1)c1ccccc1` (stereo not given), 1.31% [at 116 µM].
Consider `C[C@@H]1O[C@@H](O[C@H]2C[C@@H](O)[C@]3(CO)[C@H]4[C@H](O)C[C@]5(C)[C@@H](C6=CC(=O)OC6)CC[C@]5(O)[C@@H]4CC[C@]3(O)C2)[C@H](O)[C@H](O)[C@H]1O`, for which the Potency is 355 nM (active).
Turning to `CN(C)[C@@H]1C(=O)C(C(N)=O)=C(O)[C@@]2(O)C(=O)C3=C(O)c4c(O)cccc4[C@@](C)(O)[C@H]3C[C@@H]12`, the “activity change, negative = cytotoxicity” value was -15.8%.
Regarding `CCCC1CCCCN1` (stereo not given), the “activity change, negative = cytotoxicity” value is 4.78%.
On the same count and under the same terms, for `C#CCN(C)[C@H](C)Cc1ccccc1` the value was 21%; for `CC(=O)[C@H]1CC[C@H]2[C@@H]3CC[C@H]4C[C@](C)(O)CC[C@]4(C)[C@H]3CC[C@]12C`, 0.493%; for `Cn1cc(C2=C(c3cn(C4CCN(Cc5ccccn5)CC4)c4ccccc34)C(=O)NC2=O)c2ccccc21`, 23.5%.
With `CC(C)CC(N(C)C)C1(c2ccc(Cl)cc2)CCC1` (stereo not given), the “activity change, negative = cytotoxicity” value is 9.62%.
As to `Oc1ccc(Cl)cc1Cc1ccccc1`, the Potency result is “inactive”.
Regarding `FC(F)(F)c1cccc(C2=CCN(CCc3ccc4ccccc4c3)CC2)c1`, the “activity change, negative = cytotoxicity” value is 1.76%.
